Results: PubChem BioAssay (NCI)
The panel holds about 83,000 compounds, 20% with a hit somewhere; the sample as a whole holds those more often.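 In brief: 96-well plates, 48 h treatment, single concentration, percent growth endpoint.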 Activity calls are given as the source filed them.

These compounds were tested on IGROV1 ovarian (assay: NCI-60 one-dose screen, 48 h (100 = growth as untreated, 0 = no growth, -100 = all killed)). Details: 10 µM unless noted.
Procedure: Growth inhibition of the IGROV1 human tumor cell line is measured as a screen for anti-cancer activity. Cells are grown in 96 well plates and exposed to the test compound for 48 hours. Compounds are tested at a single concentration, which is 10^-5 M for most compounds. The reported endpoint is percent growth (GI% or GIPRCNT), where numbers from 0 - 100% represent growth inhibition, and numbers from -100% - 0 represent cell death. For example, a value of 40 represents 60% growth inhibition. A value of 0 means no net growth occurred over the course of the experiment. A value of -40 indicates 40% of cells at the beginning of the experiment died by the end of the experiment. A value of -100 means all cells are dead at the end of the experiment.
NCI-60 Human Tumor Cell Lines Screen was performed using the standard one-dose NCI protocol, which is described in more detail at https://dtp.cancer.gov/discovery_development/nci-60/default.htm.
Compounds with GIPRCNT values below 10 were considered active. Activity score was based on GIPRCNT using the following formula: […]
Score is 0 for GIPRCNT values of 100 or above, 50 for GIPRCNT values of 0, and 100 for GIPRCNT values of -100.

SMILES | growth
O=C(Nc1ccc(F)cc1)c1cc([N+](=O)[O-])ccc1O | 66.3% (inactive)
Cc1ccnc2nc(C(=O)OCC(=O)Nc3ccc(-c4ccccc4)cc3)nn12 | -5.67% (active)
Nc1nc(-c2cc3ccccc3o2)cc(=O)c(=O)[nH]1 | 100% (inactive)
CCC(=O)Nc1ccccc1C#C/C=C\C#Cc1ccccc1SC | -49.3% (active)
Cc1ccc(Cn2c(-c3cccs3)nc3ccccc32)cc1 | 81.8% (inactive)
CC(CCc1ccccc1)NC(=O)c1n[nH]c(=O)c2ccccc12 (stereo not given) | 3.79% (active)
O=C1Nc2ccc(Br)cc2C1=N/C=c1\[nH]c(=O)/c(=C/c2ccc(Cl)cc2)s1 | 105% (inactive)
O=C(/C=C/CN1CCOCC1)Nc1cc2c(Nc3ccc(F)c(Cl)c3F)ncnc2cc1OCCOC(F)F | -11.1% (active)
COc1cccc(C2CC(=O)Nc3c2c(C)nn3-c2nc3ccccc3[nH]2)c1OC (stereo not given) | 3.88% (active)
COC(=O)c1cc(-c2cccs2)c(C#N)c(N)c1C#N | 94.2% (inactive)
COc1cc(/C=C\c2cc(OC)c(OC)c(OC)c2)cc(N/C=C\C(=O)c2c[nH]c3ccccc23)c1OC | 40.5% (inactive)
COc1cc(NCCCN=C(N)NC(N)=NC(C)C)c2ncccc2c1 | -12.8% (active)
c1ccc([P+](CCC[P+](c2ccccc2)(c2ccccc2)c2ccccc2)(c2ccccc2)c2ccccc2)cc1 | 59.1% (inactive)
CC1CCN(C(=O)CSc2nc3sc4c(c3c(=O)[nH]2)CCCC4)CC1 | 87.7% (inactive)
C[N+](C)(C)c1ccc(CC2c3ccccc3-c3ccccc32)cc1 | 64.4% (inactive)
Cc1ccc2c(c1)C(=O)C(c1c(-c3[nH]c(=O)c4ccc(C)cc4c3O)c(O)c3ccccc3c1O)=NC2=O | 6.46% (active)
O=C(c1c[nH]c2ccccc12)C(Sc1nc2ccccc2c(=O)[nH]1)c1ccccc1 (stereo not given) | 19.1% (inactive)
O=C(Nc1cccc(Cl)c1)c1cc([N+](=O)[O-])ccc1O | 62.5% (inactive)
CCCCCC(=O)OCc1ccccc1 | 96.7% (inactive)
C#CCN1C(=O)/C(=c2\sc3n(c2=O)NC2C(N=3)N(CC)C(=O)N2CC)c2ccccc21 (stereo not given) | 66% (inactive)

SMILES | growth
COc1ccc(/C(=N\O)c2cc(OC)c(OC)c(OC)c2)c(OC)c1N | 46.1% (inactive)
Cc1oc2nc[nH]c(=O)c2c1C(=O)/C=C/c1ccc(Cl)cc1Cl | 89.2% (inactive)
CCCCNC(=O)NS(=O)(=O)c1ccc(N2N=C(c3ccc(C)cc3C)CC2c2ccc(OC)cc2)cc1 (stereo not given) | 98.9% (inactive)
CCCCNc1nnc(-c2cc(-c3cc4ccccc4o3)nn2-c2ccccc2)o1 | 63.9% (inactive)
Clc1nc(Cl)c2ncn(C/C=C/Cn3cnc4c(Cl)nc(Cl)nc43)c2n1 | 17.7% (inactive)
Cc1oc2nc[nH]c(=O)c2c1C(=O)/C=C/c1ccc(Cl)cc1 | 38.9% (inactive)
COc1ccc(NC(=O)CSc2nc3ccccc3c(=O)n2-c2ccccc2C(F)(F)F)c(OC)c1OC | 127% (inactive)
CCOC(=O)C1=C(CSC(=S)N(C2CCCCC2)C2CCCCC2)N(C)C(=O)NC1c1ccccc1 (stereo not given) | 56.3% (inactive)
CCc1c(C(=O)Nc2ccc3ccccc3c2)[nH]c(C)c1C(C)=O | 108% (inactive)
COc1cc(C2C=C(C)N=C3SC=C(C)N32)cc(OC)c1OC (stereo not given) | -49.8% (active)
CCc1cccc(C)c1NC(=O)c1sc2nc3c(cc2c1N)C(=O)CCC3 | 30.7% (inactive)
CCNCc1ccncc1 | 111% (inactive)
Cc1ccc2nc(-c3c(CCCO)noc3N)[nH]c(=O)c2c1 | 4.96% (active)
CCOC(=O)c1ccccc1NC(c1ccccc1)c1ccc2cccnc2c1O (stereo not given) | 41.8% (inactive)
CCOC(=O)c1cc(/C(=N\O)c2cc(OC)c(OC)c(OC)c2)n2c(C)cccc12 | 52.5% (inactive)
Nc1nc(-c2ccccc2)cs1 | 113% (inactive)
CC(C)(C)c1cn2cccc(C(=O)N3CCN(CC(=O)Nc4ccc(Cl)cc4C(=O)c4ccccc4Cl)CC3)c2n1 | 51.2% (inactive)
CC(=O)Nc1nc(C(=O)N2N=C(C)/C(=C/c3ccccc3)C2=O)cs1 | 101% (inactive)
COc1ccc(-c2nc3sccn3c2-c2ccnc(NCCCNS(=O)(=O)c3ccc(F)cc3)n2)cc1 | 16.3% (inactive)
Cc1ccc(S(=O)(=O)N2CCC(C(=O)Nc3ccc(F)cc3F)CC2)cc1 | -38.5% (active)
